Assay results from PubChem BioAssay (NCATS).
Records with an inconclusive call do not appear. The source made the active and inactive calls. Calls come from the whole dose curve; as a rule, active = well fitted curve in the direction sought with a large enough effect; inconclusive = small, poorly fitted or top-dose-only effect, or another doubt; inactive = no such curve, though single readings can be large; an effect the other way counts as inactive or inconclusive.

How the values were obtained:
[1] = molecular target: Rap guanine nucleotide exchange factor 3 (Homo sapiens) (UniProt O95398); assay: Confirmatory qHTS for antagonist of cAMP-regulated guanine nucleotide exchange factor 3 (EPAC1) (AID 1645880); note: nearly all actives have a fitted effect of over 55% in size; note: potency is the fitted concentration of half-maximal effect
How it was run: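 Released BODIPY-GDP fluoresces less than Rap1-bound BODIPY-GDP; the signal is followed at 480/540 nm at 5-min intervals over 30 min, after 5 min at room temperature. Reactions contain 100 nM EPAC1, 250 nM RAP1B-BODIPY-GDP and 50 uM GDP; results are normalized to ATA and DMSO.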

[2] = molecular target: Rap guanine nucleotide exchange factor 3 (Homo sapiens) (UniProt O95398); assay: Confirmatory qHTS for agonist of cAMP-regulated guanine nucleotide exchange factor 3 (EPAC1) (AID 1645881); note: nearly all actives have a fitted effect of over 75% in size; note: potency is the fitted concentration of half-maximal effect;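 for activation: EPAC1 catalysed release of BODIPY-GDP from Rap1B seen as fluorescence loss; 100% = effect of cAMP agonist control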
[3] = molecular target: Rap guanine nucleotide exchange factor 4 (Homo sapiens) (UniProt Q8WZA2); assay: Confirmatory qHTS for agonist of cAMP-regulated guanine nucleotide exchange factor 4 (EPAC2) (AID 1645884);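 note: nucleotide exchange releases bodipy-GDP from Rap1 and this lowers its fluorescence; nearly all actives have a fitted effect of over 65% in size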; note: potency is the fitted concentration of half-maximal effect; for activation: % is set by controls: 0 for no effect and ±100 for the full control effect
[4] = molecular target: Rap guanine nucleotide exchange factor 4 (Homo sapiens) (UniProt Q8WZA2); assay: Confirmatory qHTS for antagonist of cAMP-regulated guanine nucleotide exchange factor 4 (EPAC2) (AID 1645885); note: nearly all actives have a fitted effect of over 25% in size; note: potency is the fitted concentration of half-maximal effect; for activity change, negative = inhibition: % is set by controls: 0 for no effect and ±100 for the full control effect
[5] = molecular target: Rap guanine nucleotide exchange factor 3 (Homo sapiens) (UniProt O95398); assay: Counterscreen qHTS for antagonist of cAMP-regulated guanine nucleotide exchange factor 3 (EPAC1) (AID 1645888); note: % of control where 0% means no effect
How it was run: (§1)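 Measured: fluorescence of BODIPY-GDP bound to Rap1B, which falls as exchange proceeds. Conditions include 50 uM competing GDP, 5 and 30 min reads, and a later cAMP challenge for antagonist detection.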

[6] = molecular target: Rap guanine nucleotide exchange factor 3 (Homo sapiens) (UniProt O95398); assay: Counterscreen qHTS for agonist of cAMP-regulated guanine nucleotide exchange factor 3 (EPAC1) (AID 1645889); note: nearly all actives have a fitted effect of over 40% in size; note: potency is the fitted concentration of half-maximal effect; for activation: % of control where 0% means no effect
How it was run: as §1

Sequence of Rap guanine nucleotide exchange factor 3 (Homo sapiens) (O95398 whole entry, looked up): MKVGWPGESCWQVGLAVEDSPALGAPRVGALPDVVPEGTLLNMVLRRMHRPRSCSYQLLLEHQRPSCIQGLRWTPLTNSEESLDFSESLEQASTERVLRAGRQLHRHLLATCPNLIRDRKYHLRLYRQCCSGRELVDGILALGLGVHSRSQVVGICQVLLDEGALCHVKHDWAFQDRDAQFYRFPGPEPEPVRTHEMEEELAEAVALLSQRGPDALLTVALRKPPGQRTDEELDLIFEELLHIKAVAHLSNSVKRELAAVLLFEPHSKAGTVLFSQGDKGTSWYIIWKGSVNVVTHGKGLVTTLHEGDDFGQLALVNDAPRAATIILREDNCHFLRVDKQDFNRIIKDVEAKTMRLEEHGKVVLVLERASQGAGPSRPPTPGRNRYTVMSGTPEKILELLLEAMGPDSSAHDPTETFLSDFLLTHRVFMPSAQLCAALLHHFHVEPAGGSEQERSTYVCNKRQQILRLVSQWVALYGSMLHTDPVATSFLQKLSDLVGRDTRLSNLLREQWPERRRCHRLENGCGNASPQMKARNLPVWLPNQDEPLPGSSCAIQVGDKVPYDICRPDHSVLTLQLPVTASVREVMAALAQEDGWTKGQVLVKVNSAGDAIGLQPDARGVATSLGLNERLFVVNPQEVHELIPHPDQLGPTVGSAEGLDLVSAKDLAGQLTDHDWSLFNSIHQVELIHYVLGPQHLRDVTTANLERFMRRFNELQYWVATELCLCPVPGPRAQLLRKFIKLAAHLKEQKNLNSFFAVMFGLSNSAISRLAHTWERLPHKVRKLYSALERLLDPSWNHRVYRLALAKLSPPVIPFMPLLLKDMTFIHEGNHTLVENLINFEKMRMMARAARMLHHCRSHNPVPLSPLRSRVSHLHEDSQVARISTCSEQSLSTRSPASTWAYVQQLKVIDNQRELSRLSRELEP
Sequence of Rap guanine nucleotide exchange factor 4 (Homo sapiens) (Q8WZA2 whole entry, looked up): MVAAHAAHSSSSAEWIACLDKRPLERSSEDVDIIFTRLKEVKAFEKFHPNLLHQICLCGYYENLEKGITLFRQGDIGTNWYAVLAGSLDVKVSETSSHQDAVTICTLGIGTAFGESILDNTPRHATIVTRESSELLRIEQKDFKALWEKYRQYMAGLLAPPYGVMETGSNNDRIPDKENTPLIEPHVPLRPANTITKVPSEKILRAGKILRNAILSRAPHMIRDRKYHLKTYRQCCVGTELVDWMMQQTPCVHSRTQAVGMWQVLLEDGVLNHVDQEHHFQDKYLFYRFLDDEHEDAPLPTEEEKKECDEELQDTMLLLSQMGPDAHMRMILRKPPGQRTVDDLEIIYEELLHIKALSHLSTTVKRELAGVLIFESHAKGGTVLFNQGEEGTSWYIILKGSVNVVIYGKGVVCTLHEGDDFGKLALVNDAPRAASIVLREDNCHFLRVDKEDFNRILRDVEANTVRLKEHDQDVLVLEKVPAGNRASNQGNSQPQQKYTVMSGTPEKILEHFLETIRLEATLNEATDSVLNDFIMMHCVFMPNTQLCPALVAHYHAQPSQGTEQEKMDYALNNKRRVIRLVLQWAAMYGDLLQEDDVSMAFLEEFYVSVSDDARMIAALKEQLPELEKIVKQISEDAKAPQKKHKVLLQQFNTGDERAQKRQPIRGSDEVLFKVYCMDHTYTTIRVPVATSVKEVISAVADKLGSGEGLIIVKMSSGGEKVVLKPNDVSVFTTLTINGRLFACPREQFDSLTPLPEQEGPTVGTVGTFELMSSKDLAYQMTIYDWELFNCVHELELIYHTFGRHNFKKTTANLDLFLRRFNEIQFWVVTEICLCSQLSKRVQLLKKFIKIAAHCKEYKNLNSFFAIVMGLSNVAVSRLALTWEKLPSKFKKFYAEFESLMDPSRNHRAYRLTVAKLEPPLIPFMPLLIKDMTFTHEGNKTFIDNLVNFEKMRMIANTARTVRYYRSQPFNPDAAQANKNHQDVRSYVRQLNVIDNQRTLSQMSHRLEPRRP

O=C(CCCc1ccccc1)NCc1cn2ccsc2n1
inactive: Potency [1] | Potency [2] | Potency [3] | Potency [4] | Potency [5] | Potency [6]

Cc1[nH]c2ccccc2c1C(=O)C(C)OC(=O)c1ccc(Cl)nc1 (centres undefined)
inactive: Potency [1] | Potency [2] | activation [3] 9.38% [at 17.1 µM, percent relative to cAMP agonist control] | Potency [4] | activity change, negative = inhibition [5] -3.94% [at 30.8 µM] | activation [6] 19.4% [at 30.8 µM]

COc1cc(SC)ccc1C(=O)N(Cc1ccccc1)c1ccccc1
active: Potency [4] 23.9 µM
inactive: Potency [1] | Potency [2] | Potency [3] | Potency [5] | Potency [6]

COc1cccc(C2=NN(C(C)=O)C(c3cccs3)C2)c1 (centres undefined)
inactive: Potency [1] | Potency [2] | Potency [3] | Potency [4] | Potency [5] | Potency [6]

CCc1nnc(NC(=O)c2cc(-c3ccco3)nc3ccccc23)s1
active: Potency [1] 21.3 µM
inactive: Potency [2] | Potency [3] | Potency [4] | Potency [5] | Potency [6]

Cc1ccc(Sc2ccc(S(=O)(=O)Nc3ccc(C(=O)O)cc3)cc2)cc1C
active: Potency [1] 67.5 µM
inactive: Potency [2] | Potency [3] | Potency [4] | Potency [5] | Potency [6]

CCOc1ccc(NC(=O)CN(C)C(=O)c2cc3c(s2)CCC3)cc1OCC
inactive: Potency [2] | Potency [3] | Potency [4] | Potency [5] | Potency [6]
active: Potency [1] 37.9 µM

CC1CC1C(=O)OCC(=O)NNC(=O)COc1ccc(Br)cc1 (centres undefined)
inactive: Potency [1] | Potency [2] | activation [3] 2.41% [at 17.1 µM, percent relative to cAMP agonist control] | Potency [4] | activity change, negative = inhibition [5] 26.9% [at 30.8 µM] | activation [6] 28.1% [at 30.8 µM]

O=C(N/N=C/c1c(O)n(-c2ccccc2Cl)c(=O)c2ccccc12)c1cccnc1
active: Potency [1] 3.38 µM
inactive: Potency [2] | Potency [3] | Potency [4] | Potency [5] | Potency [6]

Cc1cc2[nH]c(=O)c(=O)[nH]c2cc1S(=O)(=O)Nc1cccc(Cl)c1
inactive: Potency [2] | Potency [3] | Potency [4] | Potency [5] | Potency [6]
active: Potency [1] 42.6 µM

Nc1c(C(=O)c2ccccc2)sc2nsc(SCCN3CCCC3)c12
inactive: Potency [1] | Potency [5]
active: Potency [2] 100 µM | Potency [3] 100 µM | Potency [4] 84.9 µM | Potency [6] 39.8 µM

Cc1ccc2oc(=O)n(CCOc3ccccc3Cl)c2c1
inactive: Potency [1] | Potency [2] | Potency [3] | Potency [4] | Potency [5] | Potency [6]

CCC(=O)N1CCc2cc(OC)c(OC)cc2C1COc1ccccc1OC (centres undefined)
inactive: Potency [1] | Potency [2] | Potency [3] | Potency [4] | Potency [5] | activation [6] 4.46% [at 30.8 µM]

CC1(C)CC(=O)c2sc(N3CCCCC3)nc2C1
active: Potency [4] 75.7 µM
inactive: Potency [1] | Potency [2] | Potency [3] | Potency [5] | Potency [6]

COC(=O)c1cn(C(=O)c2cc(OC)c(OC)c(OC)c2)c2ccccc12
inactive: Potency [1] | Potency [2] | Potency [3] | Potency [4] | Potency [5] | Potency [6]

COc1ccc(S(=O)(=O)Nc2ccc(OCC(=O)O)cc2)c2ccccc12
active: Potency [4] 47.8 µM
inactive: Potency [1] | Potency [2] | Potency [3] | Potency [5] | Potency [6]

CCOC(=O)/C(=C\c1ccc(N2CCC(c3ccccc3)=N2)cc1)C(C)=O
inactive: Potency [1] | activation [3] 15.2% [at 17.1 µM, percent relative to cAMP agonist control] | Potency [4] | activity change, negative = inhibition [5] 28% [at 30.8 µM]
active: Potency [2] 79.4 µM | Potency [6] 12.6 µM

Cc1cc(Br)c2c(c1)C(O)(N1CCCCC1C)C(=O)N2 (centres undefined)
inactive: Potency [1] | Potency [2] | activation [3] 10.3% [at 17.1 µM, percent relative to cAMP agonist control] | Potency [4] | activity change, negative = inhibition [5] -0.193% [at 30.8 µM] | activation [6] 19.4% [at 30.8 µM]

Cn1cc(C(=O)N/N=C/C2=C(N3CCOCC3)C(=C\c3ccccc3)/CC2)ccc1=O
inactive: Potency [1] | Potency [2] | activation [3] -0.586% [at 17.1 µM, percent relative to cAMP agonist control] | Potency [4] | activity change, negative = inhibition [5] -15% [at 30.8 µM] | activation [6] 5.8% [at 30.8 µM]

COC(=O)c1scc(C#N)c1N/N=C(\C#N)S(=O)(=O)c1ccc(Cl)cc1
inactive: Potency [2] | Potency [3] | Potency [4] | Potency [5] | Potency [6]
active: Potency [1] 47.8 µM

Cc1ccc(S(=O)(=O)N2[C@@H](c3ccc(Cl)c(Cl)c3)C(C(=O)O)=C[C@H]2CC2CCCC2)cc1
active: Potency [1] 44.7 µM
inactive: Potency [2] | activation [3] 11.3% [at 17.1 µM, percent relative to cAMP agonist control] | Potency [4] | activity change, negative = inhibition [5] -8.49% [at 30.8 µM] | activation [6] 18.3% [at 30.8 µM]

CC(Sc1nncn1C)C(=O)Nc1nnc(C(C)C)s1 (centres undefined)
inactive: Potency [1] | Potency [2] | Potency [3] | Potency [4] | Potency [5] | Potency [6]

COc1ccccc1OCC(=O)Nc1cc(C(F)(F)F)ccc1-n1cncn1
inactive: Potency [1] | Potency [2] | activation [3] 2.73% [at 17.1 µM, percent relative to cAMP agonist control] | Potency [4] | activity change, negative = inhibition [5] -12% [at 30.8 µM] | activation [6] 5.31% [at 30.8 µM]

O=C(c1ccc(Cl)cc1)C(CN1CCCCC1)c1ccccc1 (centres undefined)
inactive: Potency [2] | Potency [3] | Potency [4] | Potency [5] | Potency [6]
active: Potency [1] 37.9 µM

CCN1/C(=C/c2ccc3cc(C)ccc3[n+]2CC)Sc2ccccc21
inactive: Potency [2] | Potency [3] | Potency [4] | Potency [5] | Potency [6]
active: Potency [1] 75.7 µM

COC(=O)c1cc2occc2n1Cc1ccc(F)cc1Cl
inactive: Potency [1] | Potency [2] | Potency [3] | Potency [4] | Potency [5] | Potency [6]

COc1cc2ccccc2cc1C(=O)N1CC(C)CC(C)C1 (centres undefined)
inactive: Potency [1] | Potency [2] | activation [3] 1.37% [at 17.1 µM, percent relative to cAMP agonist control] | Potency [4] | activity change, negative = inhibition [5] 1.39% [at 30.8 µM] | activation [6] 27.4% [at 30.8 µM]

COc1cc(O)cc(O)c1C(=O)/C=C/c1ccccc1
active: Potency [1] 67.5 µM
inactive: Potency [2] | Potency [3] | Potency [4] | Potency [5] | Potency [6]

CCOC(=O)C1CCCCN1Cc1cn(C)nc1-c1ccccc1F (centres undefined)
inactive: Potency [1] | Potency [2] | Potency [3] | Potency [4] | Potency [5] | Potency [6]

CN(C)C(=O)CSc1nc(-c2ccccc2)c(-c2ccccc2)o1
inactive: Potency [1] | Potency [2] | activation [3] 5.35% [at 17.1 µM, percent relative to cAMP agonist control] | Potency [4] | activity change, negative = inhibition [5] 3.97% [at 30.8 µM] | activation [6] 9.57% [at 30.8 µM]

COc1ccc(OC)c(/C=c2\sc3nc(-c4cccs4)nn3c2=O)c1
inactive: Potency [1] | Potency [4] | Potency [5] | Potency [6]
active: Potency [2] 89.1 µM | Potency [3] 100 µM

CC(/C=C1\SC(=S)N(NS(=O)(=O)c2ccccc2)C1=O)=C\c1ccccc1
active: Potency [1] 22.4 µM
inactive: Potency [2] | activation [3] 7.93% [at 17.1 µM, percent relative to cAMP agonist control] | Potency [4] | activity change, negative = inhibition [5] -10.4% [at 30.8 µM] | activation [6] 7.68% [at 30.8 µM]

NS(=O)(=O)c1ccc(CCNC(=O)c2ccc3nccnc3c2)cc1
inactive: Potency [2] | Potency [3] | Potency [4] | Potency [5] | Potency [6]
active: Potency [1] 47.8 µM

COCCN(C)Cc1nc(C(c2ccccc2)c2ccccc2)no1
active: Potency [4] 47.8 µM
inactive: Potency [1] | Potency [2] | Potency [3] | Potency [5] | Potency [6]

COc1ccccc1C(=O)NC(CCSC)C(=O)NCc1ccccn1 (centres undefined)
inactive: Potency [1] | Potency [2] | activation [3] -0.555% [at 17.1 µM, percent relative to cAMP agonist control] | Potency [4] | activity change, negative = inhibition [5] -16.2% [at 30.8 µM] | activation [6] -9.2% [at 30.8 µM]

CC(C)CCOc1ccc(C2(C)NC(=O)N(CN3CCOCC3)C2=O)cc1 (centres undefined)
inactive: Potency [1] | Potency [2] | Potency [3] | Potency [4] | Potency [5] | Potency [6]

CCOC(=O)N1CCN(C(=O)c2cc(S(=O)(=O)N3CCc4ccccc43)ccc2OC)CC1
inactive: Potency [1] | Potency [2] | Potency [3] | Potency [4] | Potency [5] | Potency [6]

CCOc1nc(C)cc(C)c1S(=O)(=O)c1ccc(Cl)cc1
inactive: Potency [1] | Potency [2] | activation [3] -7.98% [at 17.1 µM, percent relative to cAMP agonist control] | Potency [4] | activity change, negative = inhibition [5] 0.426% [at 30.8 µM] | activation [6] 9.26% [at 30.8 µM]

COn1c(-c2ccc(Cl)cc2Cl)nc2ncccc21
inactive: Potency [1] | Potency [2] | Potency [3] | Potency [5] | Potency [6]
active: Potency [4] 84.9 µM

CCCCC(=O)Nc1cccc(NC(=O)c2ccccc2Br)c1
inactive: Potency [1] | Potency [2] | Potency [3] | Potency [4] | Potency [5] | Potency [6]

COc1ccc(/C=C/C(=O)c2ccncc2)c2ccccc12
inactive: Potency [1] | Potency [2] | activation [3] -6.66% [at 17.1 µM, percent relative to cAMP agonist control] | Potency [4] | activity change, negative = inhibition [5] -0.831% [at 30.8 µM] | activation [6] 15.3% [at 30.8 µM]

c1ccc(OCCCn2ccnc2)cc1
inactive: Potency [1] | Potency [2] | Potency [3] | Potency [4] | Potency [5] | Potency [6]

COc1ccc(/C=C2/SC(=S)N(NS(=O)(=O)c3ccccc3)C2=O)cc1
active: Potency [1] 39.8 µM
inactive: Potency [2] | activation [3] -0.663% [at 17.1 µM, percent relative to cAMP agonist control] | Potency [4] | activity change, negative = inhibition [5] -9.92% [at 30.8 µM] | activation [6] -1.02% [at 30.8 µM]

CCOc1ccccc1C(=O)N(Cc1cccs1)c1ccc(Cl)cc1
inactive: Potency [1] | Potency [2] | Potency [3] | Potency [4] | Potency [5] | Potency [6]
